The residual activity is the signal under treatment as a percentage of the control signal.

This passage reports residual activity results from ChEMBL document CHEMBL2218924, “A broad activity screen in support of a chemogenomic map for kinase signalling research and drug discovery” (Biochem J, 2013).

Assay [1] addresses T1, Testis-specific serine/threonine-protein kinase 2 (Homo sapiens) (UniProt Q96PF2).
T1 sequence (whole entry): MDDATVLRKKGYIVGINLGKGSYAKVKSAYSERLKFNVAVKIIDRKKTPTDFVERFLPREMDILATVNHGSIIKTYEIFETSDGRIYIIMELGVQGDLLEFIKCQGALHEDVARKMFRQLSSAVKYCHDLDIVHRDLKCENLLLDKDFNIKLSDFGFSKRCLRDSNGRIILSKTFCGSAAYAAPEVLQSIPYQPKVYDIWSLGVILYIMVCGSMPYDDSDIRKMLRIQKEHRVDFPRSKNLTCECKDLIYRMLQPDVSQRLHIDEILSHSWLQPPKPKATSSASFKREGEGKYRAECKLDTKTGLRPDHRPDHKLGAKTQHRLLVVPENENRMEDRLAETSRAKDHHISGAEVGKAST
As to conditions: at 1 µM.

The target in assay [2] is T2, Tyrosine-protein kinase Mer (Homo sapiens) (UniProt Q12866).
T2 sequence (whole entry): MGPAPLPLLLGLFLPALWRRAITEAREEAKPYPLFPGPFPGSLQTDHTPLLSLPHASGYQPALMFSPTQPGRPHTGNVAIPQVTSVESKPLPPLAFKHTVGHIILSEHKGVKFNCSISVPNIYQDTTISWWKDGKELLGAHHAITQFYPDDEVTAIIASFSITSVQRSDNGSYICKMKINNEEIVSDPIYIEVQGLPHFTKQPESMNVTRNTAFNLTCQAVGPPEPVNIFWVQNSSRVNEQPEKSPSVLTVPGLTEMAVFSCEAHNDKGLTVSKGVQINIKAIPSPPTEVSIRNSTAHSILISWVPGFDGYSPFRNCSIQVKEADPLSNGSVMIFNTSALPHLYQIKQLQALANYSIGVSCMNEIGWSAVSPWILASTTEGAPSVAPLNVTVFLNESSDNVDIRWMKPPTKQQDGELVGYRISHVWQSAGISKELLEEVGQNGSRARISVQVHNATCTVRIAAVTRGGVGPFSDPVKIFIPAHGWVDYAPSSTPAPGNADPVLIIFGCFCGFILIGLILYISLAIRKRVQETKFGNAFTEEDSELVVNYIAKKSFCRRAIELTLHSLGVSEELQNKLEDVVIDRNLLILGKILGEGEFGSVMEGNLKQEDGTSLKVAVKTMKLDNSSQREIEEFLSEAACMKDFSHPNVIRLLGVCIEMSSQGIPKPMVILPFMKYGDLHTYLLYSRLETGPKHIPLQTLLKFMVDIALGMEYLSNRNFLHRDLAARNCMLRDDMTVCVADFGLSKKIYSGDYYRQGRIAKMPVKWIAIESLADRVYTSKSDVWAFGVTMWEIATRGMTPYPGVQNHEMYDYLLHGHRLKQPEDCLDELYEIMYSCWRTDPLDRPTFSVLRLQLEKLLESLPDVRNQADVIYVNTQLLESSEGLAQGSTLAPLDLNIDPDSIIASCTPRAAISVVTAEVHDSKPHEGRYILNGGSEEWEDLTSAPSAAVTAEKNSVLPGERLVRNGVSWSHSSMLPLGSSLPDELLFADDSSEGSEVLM
Conditions: at 1 µM.

The target in assay [3] is T2, Tyrosine-protein kinase Mer (Homo sapiens). Conditions: at 10 µM.
Assay [4] deals with Hepatocyte growth factor receptor (Homo sapiens) (UniProt P08581). Conditions: at 1 µM.
For assay [5] the target is unchanged. Conditions: at 10 µM.
The target of assay [6] is MAP kinase-interacting serine/threonine-protein kinase 2 (Homo sapiens) (UniProt Q9HBH9). Conditions: at 1 µM.
Assay [7] shares this target. Conditions: at 10 µM.
For assay [8], the target named is T3, Muscle, skeletal receptor tyrosine-protein kinase (Homo sapiens) (UniProt O15146).
T3 sequence (whole entry): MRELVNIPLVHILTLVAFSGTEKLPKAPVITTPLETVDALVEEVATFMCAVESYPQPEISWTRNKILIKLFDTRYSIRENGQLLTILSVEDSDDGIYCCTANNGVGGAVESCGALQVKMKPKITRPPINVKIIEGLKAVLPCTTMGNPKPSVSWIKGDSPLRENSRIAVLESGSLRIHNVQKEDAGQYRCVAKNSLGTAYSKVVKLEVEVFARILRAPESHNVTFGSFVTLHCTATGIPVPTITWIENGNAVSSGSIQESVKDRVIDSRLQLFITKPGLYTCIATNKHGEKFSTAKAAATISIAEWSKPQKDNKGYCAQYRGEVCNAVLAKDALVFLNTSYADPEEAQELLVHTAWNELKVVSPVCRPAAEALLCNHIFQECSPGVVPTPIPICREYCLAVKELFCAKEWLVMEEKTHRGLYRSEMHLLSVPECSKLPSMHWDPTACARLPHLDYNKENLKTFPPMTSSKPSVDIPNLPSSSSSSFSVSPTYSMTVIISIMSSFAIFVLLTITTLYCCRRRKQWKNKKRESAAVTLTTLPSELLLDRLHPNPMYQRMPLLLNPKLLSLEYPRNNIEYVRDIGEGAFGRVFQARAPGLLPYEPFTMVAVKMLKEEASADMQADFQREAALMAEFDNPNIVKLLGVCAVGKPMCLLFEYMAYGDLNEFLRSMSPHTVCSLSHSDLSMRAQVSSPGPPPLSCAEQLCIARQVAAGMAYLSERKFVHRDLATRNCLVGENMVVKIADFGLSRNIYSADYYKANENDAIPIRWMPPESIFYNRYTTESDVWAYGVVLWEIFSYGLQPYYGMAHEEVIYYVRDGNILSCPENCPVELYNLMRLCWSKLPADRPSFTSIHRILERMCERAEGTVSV
As to conditions: at 1 µM.

Assay [9] has as its target T3, Muscle, skeletal receptor tyrosine-protein kinase (Homo sapiens). Conditions: at 10 µM.
In assay [10] the target is T4, Serine/threonine-protein kinase Nek11 (Homo sapiens) (UniProt Q8NG66).
T4 sequence (whole entry): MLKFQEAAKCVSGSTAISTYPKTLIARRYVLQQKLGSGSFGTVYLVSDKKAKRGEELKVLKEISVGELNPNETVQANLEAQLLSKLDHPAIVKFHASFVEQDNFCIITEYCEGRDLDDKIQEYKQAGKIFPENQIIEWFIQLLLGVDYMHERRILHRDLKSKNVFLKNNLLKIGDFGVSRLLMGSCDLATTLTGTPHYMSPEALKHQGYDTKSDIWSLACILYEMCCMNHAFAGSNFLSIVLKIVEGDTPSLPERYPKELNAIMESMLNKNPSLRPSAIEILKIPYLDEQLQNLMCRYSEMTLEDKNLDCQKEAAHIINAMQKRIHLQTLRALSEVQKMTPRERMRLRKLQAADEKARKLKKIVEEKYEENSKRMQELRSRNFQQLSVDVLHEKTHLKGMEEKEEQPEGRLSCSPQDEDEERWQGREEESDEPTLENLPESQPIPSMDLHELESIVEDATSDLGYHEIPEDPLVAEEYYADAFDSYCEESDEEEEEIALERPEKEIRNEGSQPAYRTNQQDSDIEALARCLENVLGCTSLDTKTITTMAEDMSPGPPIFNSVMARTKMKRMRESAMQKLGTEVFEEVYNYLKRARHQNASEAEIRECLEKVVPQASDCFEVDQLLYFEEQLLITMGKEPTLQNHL
Conditions: at 1 µM.

Assay [11] concerns the target T4, Serine/threonine-protein kinase Nek11 (Homo sapiens). Conditions: at 10 µM.
Assay [12] concerns the target T5, Serine/threonine-protein kinase Nek2 (Homo sapiens) (UniProt P51955).
T5 sequence (whole entry): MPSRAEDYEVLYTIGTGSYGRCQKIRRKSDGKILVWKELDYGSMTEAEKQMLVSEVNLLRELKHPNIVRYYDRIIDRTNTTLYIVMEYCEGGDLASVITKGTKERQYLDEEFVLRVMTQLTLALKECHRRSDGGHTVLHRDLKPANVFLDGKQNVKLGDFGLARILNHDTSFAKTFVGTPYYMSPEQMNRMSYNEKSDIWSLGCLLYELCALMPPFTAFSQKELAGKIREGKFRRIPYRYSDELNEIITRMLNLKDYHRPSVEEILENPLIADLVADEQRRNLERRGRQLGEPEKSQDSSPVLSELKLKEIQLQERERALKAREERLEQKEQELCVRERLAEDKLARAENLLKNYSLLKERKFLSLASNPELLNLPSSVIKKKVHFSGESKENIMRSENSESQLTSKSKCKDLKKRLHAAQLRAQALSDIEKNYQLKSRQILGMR
Conditions: at 1 µM.

Assay [13] deals with T5, Serine/threonine-protein kinase Nek2 (Homo sapiens). As to conditions: at 10 µM.
Assay [14] addresses T6, Serine/threonine-protein kinase Nek3 (Homo sapiens) (UniProt P51956).
T6 sequence (whole entry): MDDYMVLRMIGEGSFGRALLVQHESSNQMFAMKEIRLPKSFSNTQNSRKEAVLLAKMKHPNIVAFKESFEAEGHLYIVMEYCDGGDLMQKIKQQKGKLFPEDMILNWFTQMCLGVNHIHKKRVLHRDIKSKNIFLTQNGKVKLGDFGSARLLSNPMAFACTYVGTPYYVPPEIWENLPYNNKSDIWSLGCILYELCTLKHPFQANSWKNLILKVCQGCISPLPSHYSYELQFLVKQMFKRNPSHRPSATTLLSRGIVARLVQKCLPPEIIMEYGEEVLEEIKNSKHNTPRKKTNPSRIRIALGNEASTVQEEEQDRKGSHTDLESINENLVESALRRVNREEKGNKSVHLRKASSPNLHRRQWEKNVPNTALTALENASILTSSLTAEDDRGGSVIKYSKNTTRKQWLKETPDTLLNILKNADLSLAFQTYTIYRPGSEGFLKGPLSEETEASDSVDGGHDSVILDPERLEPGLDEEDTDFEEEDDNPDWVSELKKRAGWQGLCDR
Conditions: at 1 µM.

The target in assay [15] is T6, Serine/threonine-protein kinase Nek3 (Homo sapiens). As to conditions: at 10 µM.
Assay [16] deals with Serine/threonine-protein kinase tousled-like 2 (Homo sapiens) (UniProt Q86UE8). Conditions: at 1 µM.
For assay [17] the target is unchanged. Conditions: at 10 µM.
The target in assay [18] is T7, Testis-specific serine/threonine-protein kinase 1 (Homo sapiens) (UniProt Q9BXA7).
T7 sequence (whole entry): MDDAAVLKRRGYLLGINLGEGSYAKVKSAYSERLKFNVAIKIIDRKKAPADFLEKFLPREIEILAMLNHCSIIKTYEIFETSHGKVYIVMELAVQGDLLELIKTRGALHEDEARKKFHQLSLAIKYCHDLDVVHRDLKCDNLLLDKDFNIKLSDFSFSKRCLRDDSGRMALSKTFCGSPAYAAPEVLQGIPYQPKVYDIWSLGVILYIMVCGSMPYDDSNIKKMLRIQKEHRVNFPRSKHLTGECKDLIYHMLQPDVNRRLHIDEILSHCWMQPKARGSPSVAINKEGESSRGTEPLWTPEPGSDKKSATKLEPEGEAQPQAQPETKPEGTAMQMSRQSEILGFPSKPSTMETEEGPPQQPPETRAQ
Conditions: at 1 µM.

Assay [19] addresses T7, Testis-specific serine/threonine-protein kinase 1 (Homo sapiens). As to conditions: at 10 µM.
The target in assay [20] is T1, Testis-specific serine/threonine-protein kinase 2 (Homo sapiens). As to conditions: at 10 µM.

MAP kinase-interacting serine/threonine-protein kinase 2 (Homo sapiens), sequence (Q9HBH9 whole entry, looked up): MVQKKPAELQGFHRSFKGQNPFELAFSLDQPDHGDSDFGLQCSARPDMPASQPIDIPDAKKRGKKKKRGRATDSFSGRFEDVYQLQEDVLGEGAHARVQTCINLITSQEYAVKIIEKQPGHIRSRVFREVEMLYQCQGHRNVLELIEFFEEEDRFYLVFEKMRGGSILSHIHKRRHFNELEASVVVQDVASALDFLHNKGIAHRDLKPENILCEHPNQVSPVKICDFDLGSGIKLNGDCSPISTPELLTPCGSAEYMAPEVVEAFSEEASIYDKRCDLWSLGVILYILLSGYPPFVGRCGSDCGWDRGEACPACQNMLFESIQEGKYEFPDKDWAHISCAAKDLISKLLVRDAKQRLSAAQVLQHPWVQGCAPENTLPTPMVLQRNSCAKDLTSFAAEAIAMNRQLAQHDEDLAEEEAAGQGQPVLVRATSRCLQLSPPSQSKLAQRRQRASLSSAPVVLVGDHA
Hepatocyte growth factor receptor (Homo sapiens), sequence (P08581 whole entry): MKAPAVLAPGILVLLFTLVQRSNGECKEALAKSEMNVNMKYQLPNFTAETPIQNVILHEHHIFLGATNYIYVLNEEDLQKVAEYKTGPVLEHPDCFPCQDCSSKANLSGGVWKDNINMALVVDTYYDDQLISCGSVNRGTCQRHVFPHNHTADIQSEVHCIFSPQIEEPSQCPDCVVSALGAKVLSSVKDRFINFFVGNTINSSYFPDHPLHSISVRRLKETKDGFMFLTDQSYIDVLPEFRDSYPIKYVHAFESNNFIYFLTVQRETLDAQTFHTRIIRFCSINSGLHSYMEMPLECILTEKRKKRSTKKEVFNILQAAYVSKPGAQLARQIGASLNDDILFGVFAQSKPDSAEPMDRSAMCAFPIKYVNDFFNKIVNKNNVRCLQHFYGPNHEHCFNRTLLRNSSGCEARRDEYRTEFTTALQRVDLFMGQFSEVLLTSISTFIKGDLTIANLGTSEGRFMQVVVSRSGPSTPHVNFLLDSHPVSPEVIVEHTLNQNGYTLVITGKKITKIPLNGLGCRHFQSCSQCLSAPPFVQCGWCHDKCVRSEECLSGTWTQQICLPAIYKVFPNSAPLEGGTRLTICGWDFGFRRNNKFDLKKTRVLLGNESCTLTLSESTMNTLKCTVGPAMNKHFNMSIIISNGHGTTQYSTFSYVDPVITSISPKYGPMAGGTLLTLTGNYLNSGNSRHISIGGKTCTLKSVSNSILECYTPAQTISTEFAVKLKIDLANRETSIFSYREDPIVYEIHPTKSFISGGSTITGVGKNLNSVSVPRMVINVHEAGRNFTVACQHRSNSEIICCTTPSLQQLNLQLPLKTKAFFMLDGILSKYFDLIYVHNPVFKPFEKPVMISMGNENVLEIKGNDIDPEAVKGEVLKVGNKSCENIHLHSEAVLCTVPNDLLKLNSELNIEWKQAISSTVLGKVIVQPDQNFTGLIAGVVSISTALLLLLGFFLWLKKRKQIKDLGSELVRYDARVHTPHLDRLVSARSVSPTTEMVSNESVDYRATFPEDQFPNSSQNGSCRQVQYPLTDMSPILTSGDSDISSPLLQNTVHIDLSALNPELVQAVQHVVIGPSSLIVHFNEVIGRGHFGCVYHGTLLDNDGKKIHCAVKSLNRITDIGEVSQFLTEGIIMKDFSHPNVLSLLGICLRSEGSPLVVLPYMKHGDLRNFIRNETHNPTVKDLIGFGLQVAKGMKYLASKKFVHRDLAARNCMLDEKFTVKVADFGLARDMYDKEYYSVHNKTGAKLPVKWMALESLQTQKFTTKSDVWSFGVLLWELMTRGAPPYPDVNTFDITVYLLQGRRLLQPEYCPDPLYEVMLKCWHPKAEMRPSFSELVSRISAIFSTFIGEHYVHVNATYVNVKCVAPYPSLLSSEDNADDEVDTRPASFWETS
Serine/threonine-protein kinase tousled-like 2 (Homo sapiens), sequence (Q86UE8 whole entry, looked up): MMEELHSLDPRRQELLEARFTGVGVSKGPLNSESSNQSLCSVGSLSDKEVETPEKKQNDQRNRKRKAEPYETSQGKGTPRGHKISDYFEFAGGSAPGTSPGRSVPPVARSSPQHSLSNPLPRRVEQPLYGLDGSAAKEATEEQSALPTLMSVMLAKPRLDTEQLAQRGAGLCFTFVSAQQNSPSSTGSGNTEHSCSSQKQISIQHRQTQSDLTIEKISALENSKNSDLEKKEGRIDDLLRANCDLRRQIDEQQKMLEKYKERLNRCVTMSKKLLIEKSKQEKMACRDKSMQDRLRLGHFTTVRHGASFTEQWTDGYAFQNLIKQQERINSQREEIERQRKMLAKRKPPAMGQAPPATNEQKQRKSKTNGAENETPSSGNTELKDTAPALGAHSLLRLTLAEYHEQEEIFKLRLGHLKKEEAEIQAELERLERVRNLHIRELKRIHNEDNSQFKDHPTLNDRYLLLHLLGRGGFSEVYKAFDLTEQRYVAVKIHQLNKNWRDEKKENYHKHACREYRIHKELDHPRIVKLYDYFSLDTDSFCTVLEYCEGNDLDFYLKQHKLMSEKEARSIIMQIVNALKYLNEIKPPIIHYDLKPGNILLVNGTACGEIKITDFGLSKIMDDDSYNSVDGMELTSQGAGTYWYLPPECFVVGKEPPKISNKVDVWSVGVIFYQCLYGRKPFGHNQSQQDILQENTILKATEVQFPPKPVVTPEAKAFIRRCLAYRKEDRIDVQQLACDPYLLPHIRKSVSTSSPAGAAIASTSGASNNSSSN

Regarding `Cn1sc(=O)n(Cc2ccccc2)c1=O`, the residual activity in assay [1] came out at 88%.
On to `O=C1Nc2ccc3ncsc3c2/C1=C/c1c[nH]cn1`, for which the residual activity in [2] worked out at 6%; in assay [3] it was 2%; in [4] it was 18%; in assay [5], 4%; in assay [6] it was 9%; in assay [7], 4%. Further, the residual activity in assay [8] was found to be 53%; in [9], 11%; in assay [10] it was 50%; in [11] it was 13%; in assay [12], 64%; in [13] it was 39%. Moreover, the residual activity worked out at 102% in assay [14]; 32% in assay [15]; 19% in assay [16]; 3% in assay [17]; 68% in assay [18]; 31% in [19]. For the same compound, the residual activity worked out at 89% in assay [1] and 86% in assay [20].
Regarding `O=C1NC(=O)c2c1c1c3ccccc3n3c1c1c2c2ccccc2n1C1CCC3O1`, the residual activity worked out at 34% in assay [2]; 11% in [3]; 97% in assay [6]; 95% in assay [7]; 91% in [10]; 87% in assay [11]. Further, the residual activity in assay [16] amounted to 62%; in [17], 68%; in assay [18] it was 92%; in [19], 70%; in assay [1] it was 82%; in assay [20], 96%.
Consider `O=[N+]([O-])/C=C/c1ccc2c(c1)OCO2`, for which the residual activity in assay [2] came out at 106%; in assay [3], 108%; in [4] it was 111%; in [5], 96%; in [6], 116%; in assay [7], 105%. Also, the residual activity in assay [8] turned out to be 127%; in [9], 114%; in assay [10], 90%; in assay [11], 106%; in [12], 87%; in [13], 98%. The residual activity in assay [15] is 107%; in assay [16], 99%; in assay [17], 97%; in assay [18], 96%; in assay [19], 94%; in assay [1] it was 87%. Also, the residual activity in assay [20] turned out to be 74%.
On to `O=c1[nH]c2ccccc2n1C1CCN(Cc2ccc(-c3nc4cc5[nH]cnc5cc4nc3-c3ccccc3)cc2)CC1`, for which the residual activity in assay [2] is 112%; in assay [3] it was 51%; in [4], 93%; in [5], 88%; in [6], 97%; in [7], 67%. For the same compound, the residual activity in [8] stood at 105%; in [9] it was 84%; in [10], 75%; in assay [11], 88%; in assay [12], 86%; in [13], 84%. For the same compound, the residual activity is 111% in [14]; 104% in assay [16]; 84% in assay [17]; 97% in assay [18]; 54% in assay [19]; 106% in assay [1]. In assay [20], the residual activity was found to be 45%.
As to `CCn1cnc2c(Nc3cccc(Cl)c3)nc(N[C@@H]3CCCC[C@@H]3N)nc21`, the residual activity is 8% in assay [2]; -1% in [3]; 72% in assay [5]; 97% in [6]; 70% in [7]; 61% in assay [8]. Besides, the residual activity in assay [9] came out at 13%; in assay [10], 68%; in assay [11], 55%; in assay [12], 98%; in [13], 55%; in assay [14], 75%. Besides, the residual activity came out at 81% in assay [15]; 31% in assay [16]; 4% in assay [17]; 79% in [18]; 40% in assay [19]; 90% in assay [1]. For the same compound, the residual activity in [20] was found to be 58%.
